Data reported in PubChem BioAssay (NCI).
Compounds without any hit were thinned out: in the full panel of roughly 79,000, 15% have a hit. Calls of active or inactive are those of the source. No stated cut-off is given here; in the data, active means growth inhibition above about 70%; inactive means the rest.

What was measured:
[1] = NCI Yeast Anticancer Drug Screen. Data for the rad50 strain (AID 155);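 further: 0% = growth of vehicle-only cultures of the same strain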; settings: S. cerevisiae rad50 strain growth inhibition; at 50.0 µM; hits give high values
Procedure, shortened: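 Yeast carrying a defined DNA repair defect were exposed to test compounds, and growth was compared with vehicle-treated controls to give percent inhibition.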

[2] = NCI Yeast Anticancer Drug Screen. Data for the mec2-1 strain (AID 157); settings: S. cerevisiae mec2-1 strain, at 50.0 µM, hits give high values
Procedure, shortened: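 Vehicle-treated cultures served as reference for growth inhibition of compound-exposed mec2-1 yeast.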

[3] = NCI Yeast Anticancer Drug Screen. Data for the sgs1 mgt1 strain (AID 161);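 further: 0% = growth of cultures given vehicle only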; settings: S. cerevisiae sgs1 mgt1 strain, at 50.0 µM, hits give high values
Procedure, shortened: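 Genetically altered yeast, compound exposure, growth inhibition relative to vehicle.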

[4] = NCI Yeast Anticancer Drug Screen. Data for the cln2 rad14 strain (AID 165);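 further: 0% = growth equal to vehicle treated cultures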; settings: S. cerevisiae cln2 rad14 strain, at 50.0 µM, hits give high values
Procedure, shortened: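 Each compound was tested on cln2 rad14 yeast. Inhibition of growth was calculated against vehicle-exposed controls.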

[5] = NCI Yeast Anticancer Drug Screen. Data for the bub3 strain (AID 167); settings: S. cerevisiae bub3 mutant strain, at 50.0 µM, hits give high values
Procedure, shortened: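 Compounds were applied to a genetically altered yeast strain carrying a cell-cycle control defect. Growth inhibition was scored against vehicle-treated controls.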

[6] = NCI Yeast Anticancer Drug Screen. Data for the mlh1 rad18 strain (AID 175); settings: S. cerevisiae mlh1 rad18 strain growth inhibition; at 50.0 µM; hits give high values
Procedure, shortened: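 Vehicle-treated cultures served as the reference for growth inhibition in a yeast strain carrying DNA damage repair alterations exposed to each compound.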

Measured: growth inhibition

CN=C(NN(C)C)c1ccc(NC(=O)c2ccc(C(=O)Nc3ccc(C(=NC)NN(C)C)cc3)cc2)cc1
inactive: [1] 8.4% | [2] 7.65% | [3] 10.8% | [4] 10.1% | [5] -13.8% | [6] 13.9%

CCCCCCCCNC(C(=O)c1ccc(Cl)cc1)c1ccc(Cl)cc1 (stereo not given)
inactive: [1] 8.05% | [2] 17.4% | [3] 21.6% | [4] -18.3% | [5] -8% | [6] 25.8%

CCCCCC(=O)OCCOCCCC
inactive: [1] 2.05% | [2] 4% | [3] -4.6% | [4] -35.4% | [5] 6.85% | [6] 5.85%

CC(C)(C)C1=CC(=C2C(=O)C(=O)c3ccccc3C2=O)C=C(C(C)(C)C)C1=O
inactive: [1] -3.2% | [2] -22.2% | [3] -12.7% | [4] 6.85% | [5] 22.4% | [6] -21.5%

Cc1cc(C)cc(Cc2ccc3ccccc3c2)c1
inactive: [1] 2.9% | [2] -3.65% | [3] -1.15% | [4] -12.3% | [5] 9.45% | [6] 8.45%

N#Cc1cc([N+](=O)[O-])ccc1NC(=O)/C(=N\NC(=O)c1ccncc1)C(c1cnc2ccc([N+](=O)[O-])cc2n1)[N+](=O)[O-] (stereo not given)
inactive: [1] 8.6% | [2] 11.4% | [3] -11.1% | [4] -16.1% | [5] 25.4% | [6] 2.75%

CCN=C1SCCCS1
inactive: [1] -8.8% | [2] -22.8% | [3] -13.4% | [4] -19.5% | [5] -15.9% | [6] -14.8%

C=C1C(=O)C23C(O)CC4C(C)(C)[C@@H](OC(C)=O)CCC4(C)[C@]2(O)CCC1[C@@H]3O (stereo not given in full)
inactive: [1] 46.8% | [2] 48.9% | [3] 44.9% | [4] 40.1% | [6] 67%
active: [5] 70.5%

COc1ccccc1/C=C1\CCC(CCN(C)C)(C2=CCCC2)C1=O (stereo not given)
inactive: [1] -3.05% | [2] -11.8% | [3] -27.5% | [4] 11.1% | [5] -17.7% | [6] 24.4%

O=c1c2cc(S(=O)(=O)Nc3ccc(Cl)cc3Cl)ccc2ncn1NS(=O)(=O)c1cccc2ccccc12
inactive: [1] 10.9% | [2] -5.4% | [3] 28.6% | [4] 18.8% | [5] 8.85% | [6] 14.9%

Nc1[nH]nc2nc3n(c(=O)c12)CCCCC3
inactive: [1] 7.1% | [2] 19.7% | [3] 5.6% | [4] 5.55% | [5] -5.75% | [6] -4.15%

C/C(=N/Nc1ccc([N+](=O)[O-])cc1[N+](=O)[O-])C1=CCCCC1
inactive: [1] -0.2% | [2] -1.35% | [3] -0.95% | [4] -4.8% | [5] 3.15% | [6] -4.85%

COc1cccc2c(C(=O)O)cc(-c3ccc(Cl)cc3)nc12
inactive: [1] 7.85% | [2] 0.75% | [3] 19.1% | [4] 15.2% | [5] 6.9% | [6] 15.9%

COc1ccc(NC=O)c(C(=O)CCNC(C)=O)c1
inactive: [1] -14.9% | [2] -20.2% | [3] -13.4% | [4] -6.8% | [5] -16.3% | [6] -51.2%

O=P1(c2ccccc2)c2ccccc2CCc2ccccc21
inactive: [1] 18% | [2] 2.75% | [3] 21.8% | [4] 22.1% | [5] 2.25% | [6] 8.35%

CC(=O)[C@H]1CC[C@H]2[C@@H]3CC(=O)C4=CC(=O)CC[C@]4(C)[C@H]3C(=O)C[C@]12C
inactive: [1] 11.3% | [2] -12.2% | [3] 11.2% | [4] -25.6% | [5] 0.45% | [6] -4.9%

CNC1(C(N)=O)CCN(Cc2ccccc2)CC1
inactive: [1] -14.7% | [2] -10.3% | [3] -25.8% | [4] 0.75% | [5] -3.6% | [6] -8.35%

Cc1cnc(N/N=C/c2c(CO)cnc(C)c2O)s1
inactive: [1] 20.6% | [2] 9.85% | [3] 7.25% | [4] 11.6% | [5] 2.75% | [6] 23.6%

COc1ccc(C(=O)NNC(=O)c2ccccc2)cc1
inactive: [1] 11.9% | [2] -42.5% | [3] -14.8% | [4] 10.1% | [5] -1.1% | [6] -14.2%

C[C@@H]1O[C@]2(O)[C@@H]3CCCN3S(=O)(=O)CCN2C1=O
inactive: [1] 2.1% | [2] -21.6% | [3] -16.9% | [4] 17.7% | [5] -11.3% | [6] -17.1%

CCN(CCO)C(=O)C1(c2ccccc2)CCCCC1
inactive: [1] 11.8% | [2] -9.7% | [3] 9.35% | [4] 28% | [5] 18.4% | [6] -1.4%

CCCCCCOc1ccc(OCCCC[N+]2(CC)CCCCC2)cc1
inactive: [4] 46.5%
active: [1] 75.5% | [2] 87.8% | [3] 73.7% | [5] 90.8% | [6] 90.8%

O=C1CC2(CCCCC2)C(=O)N1c1cc([N+](=O)[O-])ccn1
inactive: [1] 25.4% | [2] 14.7% | [3] 0.8% | [4] 17.6% | [5] 10% | [6] 19.8%

OC1CSCCCSCC(O)CSCCCSC1 (stereo not given)
inactive: [1] 1.7% | [2] 10.9% | [3] 3.4% | [4] -2.5% | [5] 0.2% | [6] 8%

O=C1C2CCCCC2C(=O)N1O (stereo not given)
inactive: [1] 60.1% | [2] -1.5% | [3] 18.8% | [4] 16.6% | [5] 1.45% | [6] 9.25%

CS(=O)(=O)CC(=O)c1ccc(O)cc1O
inactive: [1] 4.55% | [2] 3.55% | [3] -0.6% | [4] -43.2% | [5] -13.1% | [6] -7%

Nc1ccc(N=Nc2ccc(OCCN(CCO)CCO)cc2)c(N)n1
inactive: [1] 23.8% | [2] -22.8% | [3] 8.8% | [4] 4.95% | [5] 21.6% | [6] 15.7%

COP(=O)(OC)C(Cc1cn(C(C)=O)c2ccccc12)C(=O)O (stereo not given)
inactive: [1] -53.3% | [2] -69.5% | [3] -56.8% | [4] -25.1% | [5] -27.4% | [6] -37.5%

O=C1c2ccccc2C(O)(c2ccc(O)cc2)c2ccccc21
inactive: [1] -3.25% | [2] 0.1% | [3] -0.95% | [4] -0.3% | [5] 6.1% | [6] 6.2%

CC12CC3CC(C)(C1)CC(SCCN=C(N)CCl)(C3)C2
active: [1] 98.5% | [2] 99% | [3] 99.3% | [4] 96.3% | [5] 99% | [6] 99.2%

C=CCC(OC(C)=O)c1cccc(OC)c1OC (stereo not given)
inactive: [1] 3.7% | [2] 7.2% | [3] -9.45% | [4] -48.7% | [5] -3.25% | [6] -5.3%

CNc1ncnc2[nH]cc([N+](=O)[O-])c12
inactive: [1] 6.45% | [2] 1.95% | [3] 10.1% | [4] 9.05% | [5] 3.9% | [6] 33.6%

CC(=O)OCC1OC(n2c(O)c(/C=C3\C=Nc4ccccc43)sc2=S)C(OC(C)=O)C(OC(C)=O)C1OC(C)=O (stereo not given)
inactive: [1] 20.4% | [2] -11.7% | [3] -15.4% | [4] 18.9% | [5] -3.5% | [6] 4.9%

CC(=O)NCCc1ccc(C(=O)O)cc1
inactive: [1] -17% | [2] -1% | [3] 2.2% | [4] -34.2% | [5] -11.4% | [6] 3.65%

COc1cc(C(=O)NC(=S)NC2CCCCCCCCCCC2)cc(OC)c1OC
inactive: [1] 8.1% | [2] -15.3% | [3] 7.25% | [4] 1.65% | [5] 6.05% | [6] 4.6%

CCCCCCCCn1c(N)c(C#N)cnc1=S
inactive: [1] -27.9% | [2] 9.65% | [3] -3.45% | [4] -20.2% | [5] 12% | [6] 1.2%

CCCCCCCC(C(=O)O)C(=O)O
inactive: [1] -2.1% | [2] 0.4% | [3] 10.3% | [4] 10.3% | [5] -2.5% | [6] 11.5%

NNC(=O)N/N=C/c1cccc(O)c1
inactive: [1] -11.7% | [2] -2.35% | [3] -21.4% | [4] -12.1% | [5] 1.1% | [6] -19.4%

O=C(Nc1ccc(C2=NCCN2)cc1)c1cncc(C(=O)Nc2ccc(C3=NCCN3)cc2)c1
inactive: [1] 5.2% | [2] 22.6% | [3] 16.4% | [4] 50% | [5] 8.95% | [6] 45.6%

CCN1CCCN(CC)C1=O
inactive: [1] 6.1% | [2] 4.15% | [3] -4.4% | [4] -30.4% | [5] -0.45% | [6] 0.1%
